Bioassay records deposited in PubChem BioAssay by National Center for Advancing Translational Sciences (NCATS).
Rows were chosen to be rich in hits. Some 19% of all compounds tested hit in one or more screens of this group.
IL1B secr inh: inflammasome signaling inhibition, IL-1 beta readout; THP-1 LPS/ATP IL-1B secretion, AlphaLISA, 16 h; stronger effect = lower value; activity change, % at 57.5 µM; 360,000 compounds, 4.7% hits; in the data active = activity change below about -50%; inconclusive = mostly about -30% to -49%; also: % is scaled to controls: 0 for no effect and ±100 for the full control effect
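Secreted IL-1B measured by AlphaLISA bead assay after 16 h compound exposure of THP-1 cells; compounds (final up to 57.5 uM) added 1 h before LPS (250 ng/mL) and ATP (1.25 mM) stimulation; lower signal means less secretion.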
HepG2 tox: kills HepG2 cells in TGF-b inhibitor counter-screen; Potency, µM (titrated, usually from 46.1 µM), for the others: at the highest dose activity change, negative = cytotoxicity, usual class: cytotoxic; AID 588856; HepG2 CAGA-GFP viability, ATP luminescence, 18 h; 410,000 compounds, 0.76% hits; also: potency is read from the fitted curve at half-maximal effect
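CellTiter-Glo luminescence gave cytotoxicity after 18 hours at 37 degrees C. The cells were HepG2 CAGA-GFP in 1% FBS DMEM, stimulated with 500 pg/mL TGF-beta after compound addition. %Activity was normalised to no-cell wells (complete cell-killing) and DMSO (no toxicity), and curves were fitted and classified.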
DT40 TDP1 CPT: DT40-hTDP1 cell growth loss with CPT; chicken DT40 Tdp1-/-;hTDP1 cells + 20 nM CPT, ATP luminescence, 48 h; Potency, µM (titrated, usually from 46.2 µM), inactives show at the top dose activity change, negative = growth inhibition, actives largely listed as inhibitors; 420,000 compounds, 12% hits; also: potency is read from the fitted curve at half-maximal effect; % is scaled to controls: 0 for no effect and ±100 for the full control effect; nearly all actives have a fitted effect of over 55% in size
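Cell growth measured by CellTiter-Glo luminescence after a minimum 48 h, 37 C compound exposure with 20 nM CPT in Tdp1-knockout DT40 cells stably expressing hTDP1, seeded 400/well; qHTS titration format.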
TGFb SMAD3 inh: blocks TGF-b signaling. HepG2 CAGA-GFP TGF-b/SMAD3 reporter, GFP fluorescence, 18 h; TGF-beta stimulated, 500 pg/mL final. Potency, µM (top dose mostly 46.1 µM), without a hit: at the top dose activity, negative = inhibition, usual class: inhibitors. 410,000 compounds, 1.2% hits; also: potency is read from the fitted curve at half-maximal effect; % is scaled to controls: 0 for no effect and ±100 for the full control effect; nearly all actives have a fitted effect of over 65% in size
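GFP signal (ex488/em500-530) from TGF-beta-stimulated HEPG2 CAGA-GFP cells, 500 pg/mL final, 18 h at 37 degrees C in DMEM plus 1% FBS, normalized to unstimulated and DMSO-stimulated controls.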
ASM inhibitor: blocks human secretory acid sphingomyelinase | placental ASM, HMU-PC fluorogenic substrate, 60 min | Potency, µM (titrated, usually from 57.5 µM), for the others: top-dose activity change, negative = inhibition, hits mostly inhibitors | 340,000 compounds, 0.006% hits | AID 504937; also: potency is read from the fitted curve at half-maximal effect
Target sequence (P17405 47-631 limits assumed): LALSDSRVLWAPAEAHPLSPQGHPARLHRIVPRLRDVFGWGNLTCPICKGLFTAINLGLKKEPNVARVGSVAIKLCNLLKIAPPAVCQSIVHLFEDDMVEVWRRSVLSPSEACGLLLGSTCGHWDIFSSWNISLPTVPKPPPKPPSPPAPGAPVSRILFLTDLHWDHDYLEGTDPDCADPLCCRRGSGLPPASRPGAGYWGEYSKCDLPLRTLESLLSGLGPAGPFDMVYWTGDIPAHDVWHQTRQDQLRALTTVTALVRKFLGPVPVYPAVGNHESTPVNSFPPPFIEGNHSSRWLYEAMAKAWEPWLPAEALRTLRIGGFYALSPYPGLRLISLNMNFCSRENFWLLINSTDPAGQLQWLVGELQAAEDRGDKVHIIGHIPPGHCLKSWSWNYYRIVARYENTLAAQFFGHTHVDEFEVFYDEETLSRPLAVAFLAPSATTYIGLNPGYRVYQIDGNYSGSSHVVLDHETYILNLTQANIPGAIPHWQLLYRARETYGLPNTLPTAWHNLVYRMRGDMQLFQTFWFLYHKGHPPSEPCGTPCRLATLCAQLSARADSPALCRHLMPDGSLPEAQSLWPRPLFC
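Human placenta-derived ASM preincubated with compound 10 min at room temperature, then reacted with 9 uM (final) fluorogenic HMU-PC substrate for 60 min at 37 C. Stop solution raises pH to 10; fluorescence read at Ex 386/Em 447 nm.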
TDP1 cell noCPT: qHTS for Inhibitors of human tyrosyl-DNA phosphodiesterase 1 (TDP1): qHTS in cells in absence of CPT | 420,000 compounds, 15% hits | AID 686978, 2013 | DT40 Tdp1-/- hTDP1 cells, no CPT, ATP luminescence, 48 h | Potency, µM (top dose mostly 46.2 µM), without a hit: at the top dose activity change, negative = growth inhibition, most hits filed as inhibitors; also: potency is read from the fitted curve at half-maximal effect; % is scaled to controls: 0 for no effect and ±100 for the full control effect; nearly all actives have a fitted effect of over 55% in size
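Chicken DT40 Tdp1-/- cells complemented with human TDP1, screened without camptothecin (DMSO vehicle only), 400 cells/well. Compounds pin-transferred, cells incubated at 37 °C for at least 48 hr. Growth read as ATP-dependent luminescence (CellTiter-Glo, 30 min at RT).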
An asterisk follows results filed as active; i = inactive; ? = inconclusive; / = no result shown; [ ] = another dose, or the depositor's remark. Unless noted, calls follow the shape of the dose curve; as a rule, active = well fitted curve in the direction sought with a large enough effect; inconclusive = small, poorly fitted or top-dose-only effect, or another doubt; inactive = no such curve, though single readings can be large; an effect the other way counts as inactive or inconclusive.

SMILES | IL1B secr inh | HepG2 tox | DT40 TDP1 CPT | TGFb SMAD3 inh | ASM inhibitor | TDP1 cell noCPT
C[C@H](O)[C@@H]1C(=O)N2CCc3c([nH]c4ccccc34)[C@@H]2C[C@@H]1N(C)Cc1ccc(Cl)cc1 | -25 | -15% | ? | ? | / | 29µM*
Cc1ccc(-c2nnc(SCC(=O)NC(C)(C)C)nc2-c2ccc(C)cc2)cc1 | / | -16% | 29µM* | ? | / | ?
CCC1(c2ccccc2)NC(=O)N(CC(=O)Nc2cc(S(=O)(=O)N3CCCCCC3)ccc2OC)C1=O (configuration not stated) | -3 | -5% | 16µM* | ? | -1% | 21µM*
O=[N+]([O-])c1c(NCc2ccccc2)cc(N2CCc3ccccc3C2)c2nonc12 | -5 | -33% | ? | -20% | -14% | 21µM*
O=C(NCCc1nnc2n1CCN(Cc1ccc(F)c(F)c1)CC2)c1ccoc1 | / | / | 8% | / | / | -17%
Cc1cccc(N(C(=O)c2snc(C(N)=O)c2N)C(C(=O)NC2CCCC2)c2ccco2)c1 (configuration not stated) | -28 | 8% | ? | 1% | i | ?
Cc1cc(C)cc(NC(=O)CCc2c(C)nc3nc(CNC(=O)c4cccc(F)c4)nn3c2C)c1 | / | 5% | ? | ? | / | ?
COc1ccc2[nH]c3c(=O)n(CCCCC(=O)N4CCCC4)c(=S)[nH]c3c2c1 | 0 | -52% | ? | ? | -2% | -22%
CCOC(=O)C1=C(C)N=c2s/c(=C\c3cccc(OCC(=O)O)c3)c(=O)n2C1c1ccccc1OC (configuration not stated) | 1 | 4% | -22% | 8% | -3% | -9%
Cc1ccc(N2CCN(c3cc(C)nc4c(-c5ccc(Cl)cc5)c(C)nn34)CC2C)cc1 (configuration not stated) | / | -11% | 11% | 3% | / | 0%
CCCCCCN1C[C@@H](n2cc(-c3ccc(F)cc3)nn2)[C@H](O)C[C@@H]1c1ccccc1 | -10 | -41% | ? | ? | / | 13µM*
O=C(Nc1nc(-c2ccccc2)cs1)C1COc2ccccc2O1 (configuration not stated) | -5 | -2% | -5% | -21% | -11% | ?
COc1ccc(N(CC(=O)Nc2cc(OC)cc(OC)c2)S(=O)(=O)c2c(C)noc2C)cc1 | / | -19% | 7.3µM* | ? | / | 5.8µM*
Cc1ccsc1/C=N\NC(=O)c1cc(C(C)(C)C)[nH]n1 | -12 | -14% | -24% | ? | 3% | ?
COc1ccc(C2CC(=O)C3=C(C2)Nc2ccccc2NC3c2coc3ccccc3c2=O)cc1OC (configuration not stated) | ? | 9% | 16µM* | -18% | -19% | 26µM*
Cc1ccc(CNC(=O)Cn2ccn(-c3cccc(Cl)c3)c(=O)c2=O)cc1 | / | 0% | -28% | -1% | / | -29%
Cc1nc2c(-c3ccccc3)c(C)nn2c(C)c1CCC(=O)NCc1ccco1 | -9 | 1% | ? | 2% | 3% | ?
COc1ccc(-n2cc(CNCCCn3ccnc3)c(-c3ccccc3Cl)n2)cc1 | 0 | -43% | ? | -29% | 4% | ?
O=C(CNC(=S)N(CCCN1CCOCC1)Cc1cccs1)N1CCCCCC1 | -12 | 7% | -7% | -14% | -3% | -8%
CCOC(=O)C1CCN(C(=O)c2sccc2Cl)CC1 | 10 | -24% | 5% | -5% | 3% | -2%
CCOc1ccccc1N1CCN(C(=O)c2ccc(-c3ccc(OC(C)=O)cc3)cc2)CC1 | -8 | -22% | ? | ? | ? | ?
O=c1c2ccccc2oc2cc(-c3ccc(CN4CCOCC4)cc3)ccc12 | 0 | -17% | 13µM* | ? | 0% | 16µM*
COc1ccc(CCNC(=O)COc2cc(O)c3c(c2)OC(C)(C)CC3=O)cc1OC | -5 | -23% | ? | -10% | 4% | 18µM*
Cc1cccc(C(C)C)c1NC(=O)CN1C(=O)NC(Cc2ccccc2)C1=O (configuration not stated) | 8 | 7% | 9% | -13% | -1% | -2%
COc1ccc(/C(N)=N/O)c(OC)c1 | -10 | 3% | -5% | 3% | 6% | -32%
SMILES | IL1B secr inh | HepG2 tox | DT40 TDP1 CPT | TGFb SMAD3 inh | ASM inhibitor | TDP1 cell noCPT
C[C@@H]1CN([C@H](C)CO)C(=O)CCCn2nncc2CO[C@H]1CN(C)Cc1ccc(Oc2ccccc2)cc1 | 19 | -41% | ? | -17% | / | ?
CCOC(=O)c1ccc(NC(=O)CSc2nc3ncc(Br)c(C)c3[nH]2)cc1 | / | -12% | -21% | -8% | / | 3%
Cc1ccc(N2C(=O)c3[nH]nc(-c4ccc(Cl)cc4)c3C2c2ccc(F)cc2)cc1 (configuration not stated) | / | 11µM* | 15µM* | ? | / | 21µM*
Cc1cccc(CNC(=O)C2CCN(S(=O)(=O)c3ccc4c(c3)CCCN4C(=O)C3CCC3)CC2)c1 | / | 6% | 13µM* | ? | / | 8.2µM*
O=c1c(Br)ccc(Br)cc1Br | -100* | 4µM* | 0.029µM* | 1.6µM* | 0% | 0.065µM*
COC(=O)C1=C(C)N(CCC2=CCCCC2)C(=O)C1 | ? | -1% | ? | -5% | -1% | ?
Cc1cccc(-c2noc(CN(C(=O)C(c3ccccc3)c3ccccc3)C(C)C)n2)c1 | -16 | -1% | ? | -15% | -11% | 16µM*
Cc1ccccc1C(=O)N1CCN(CCNC(=O)C(=O)Nc2ccc(Br)cc2)CC1 | 0 | -54% | 15µM* | 4% | 0% | ?
CCc1ccccc1NC(=O)c1cc2nc(-c3ccc(OC)c(OC)c3)cc(C(F)(F)F)n2n1 | / | 4% | / | 25% | / | /
COc1ccc(OC)c(CNC(=O)c2ccc3c(c2)c(C)c(C)n3Cc2ccc(Cl)cc2)c1 | / | -19% | 16µM* | ? | / | ?
OCCCc1cn(Cc2ccccc2)c2ccccc12 | 13 | 3% | -7% | -14% | 2% | -12%
COC(=O)c1c(-c2ccc(N(C)C)cc2)sc2ccc(OC)cc12 | 39 | -24% | ? | -1% | i | 13µM*
COc1cccc(NC(=O)CN(C)C(=O)CC2Sc3ccccc3NC2=O)c1 (configuration not stated) | 4 | -1% | -5% | 10% | -1% | 7%
CCc1nc2c(cnn2-c2ccc(Cl)cc2)c(=O)n1-c1ccc2c(c1)OCCO2 | 12 | 3% | ? | -11% | 0% | 18µM*
COc1cccc(-c2nc(C(N)=O)c3[nH]c(=O)n(-c4cccc(Cl)c4)c3n2)c1OC | -9 | -33% | 0% | -1% | 40% | 9%
